{
  "source": "PubChem BioAssay AID2782",
  "about": "(National Center for Advancing Translational Sciences (NCATS), 2010)",
  "note": "Results filed as inconclusive are left out. Calls of active or inactive are those of the source. Calls follow the shape of the dose curve; as a rule, active = well fitted inhibition curve with a large enough effect in the polarisation, with a control signal flat (not every such curve was filed as active); inconclusive = small, poorly fitted or top-dose-only effect, or effect the other way, or a change in a side signal; inactive = no such curve, though single readings can be large or run the other way; the % refers to the polarisation. % is scaled to controls: 0 for no effect and ±100 for the full control effect; potency is read from the fitted curve at half-maximal effect.",
  "data": [
    {"test": "Confirmation of Inhibitors Targeting the Menin-MLL Interaction in MLL Related Leukemias: Competition With Texas Red Labeled MLL-derived Mutant Peptide", "details": "fluorescence polarization, Texas Red MLL peptide displacement; series mostly up to 288 µM; FP change, negative = inhibition: at the top concentration", "excerpt": "qHTS Assay for Inhibitors Targeting the Menin-MLL Interaction in MLL Related Leukemias\nNIH Chemical Genomics Center [NCGC]\nNIH Molecular Libraries Probe Centers Network [MLPCN]\nAssay Submitter (PI): Jolanta Grembecka, Tomasz Cierpicki, University of Virginia\nTranslocations of the MLL (Mixed Lineage Leukemia) gene are frequently found in human leukemias affecting both children and adults. Fusion of MLL to one of more than 60 genes results in generation of oncogenic proteins upregulating Hox genes, which are vital to blood cell development. Patients harboring fusion of the MLL gene suffer from aggressive leukemias and respond poorly to available therapies. All of the oncogenic fusion proteins have a preserved N-terminal fragment of MLL that has been identified to interact with menin. It has been recently discovered that association with menin is critical to the leukemogenic activity of the MLL fusion oncoproteins. Selective targeting of the menin-MLL interaction could provide an attractive therapeutic approach to develop novel drugs for MLL-related leukemias. Small molecules blocking the menin-MLL interaction should reverse the oncogenic potential of MLL fusion proteins.\nWe have developed and optimized a fluorescence polarization-based assay for the identification of Menin-MLL inhibitors. The assay was run employing two different MLL-derived peptides. The present assay uses a 12 amino acid peptide labeled with fluorescein at its N-terminus. This peptide consists of the menin high affinity binding motif from MLL and is potently bound by menin. Another peptide with a mutated sequence, labeled with Texas Red, was used in parallel as a less stringent screen for inhibitors.\nThe present assay was run to confirm the activity of hits from the primary screen using the peptide with a mutated sequence, labeled with Texas Red.\nThe Menin protein, the MLL-wild type (w.t.) derived peptide (N-terminal 12 amino acids), the MLL-derived peptide labeled with Texas Red and the MLL-w.t. peptide labeled with Fluorescein were kindly supplied by laboratory of Dr. Jolanta Grembecka, University of Virginia. All protein and peptide solutions were stored in single use aliquots at -80C. The Eu3+ Cyrptate-conjugated mouse monoclonal antibody anti-6 Histidine (Eu3+-AB) and the Streptavidin-XL665 conjugate (XL665) were purchased from Cisbio International (Bedford, MA). All antibody and XL665 conjugate solution stocks were stored in single use aliquots at -20C. The Buffer components for all assays were purchased from Sigma-Aldrich (St. Louis, MO) and Invitrogen (Carlsbad, CA).\n1. FP reaction buffer: 50 mM Tris-HCl pH 7.5, 50 mM NaCl, 1mM DTT.\nBefore use, 0.05% BSA is added.\n2. Menin protein, MLL-w.t. labeled with fluorescein, MLL-mutant peptide labeled with texas red.\nStored in singe use aliquots at -80C.\n3. MLL-w.t. unlabeled peptide as positive control: 10 uM final in FP buffer.\n1. Prepare Menin at 200 nM, MLL-w.t.-fluorescein at 25 nM, and MLL-mutant-texas red at 50 nM mixture in FP buffer.\n2. Prepare Menin at 200 nM, MLL-w.t.-fluorescein at 25 nM, MLL-mutant-texas red at 50 nM, and 10 uM MLL-w.t. unlabeled mixture in FP buffer.\n3. Prepare MLL-w.t.-fluorescein at 25 nM and MLL-mutant-texas red at 50 nM mixture in FP buffer.\n3. Dispense 4 ul per well of reagent in step 1 in columns 2, 4 - 48 in a black 1536 well plate, dispense 4 ul per well of reagents from steps 2 and 3 in columns 1 and 3 respectively. Incubate plate at ambient for 15 minutes.\n4. Transfer 23 nl per well of compound to plate and incubate at ambient for 1 hr.\n5. Read fluorescence polarization for each label using the PerkinElmer Envision.\nEnvision protocol for fluorescein: FITC FP Dual Enh Mirror, Excitation filter 480, Emission filter (1) P-pol 535, Emission filter (2) S-pol 535\nEnvision protocol for texas red: FP Dual Enh Mirror, Excitation filter 555, Emission filter (1) P-pol 632, Emission filter (2) S-pol 632", "values": [
      {"compound": "COc1cc(/C=N/n2cnnc2)ccc1OC(=O)N(C)C", "FP change, negative = inhibition": "-22.9% (inactive)"},
      {"compound": "C[N+](C)(C)CC#CCN1CCCC1=O", "FP change, negative = inhibition": "-6.23% (inactive)"},
      {"compound": "CCCCCn1c(=O)c(C(=O)Nc2nc(CC(=O)OCC)cs2)c(O)c2ccccc21", "FP change, negative = inhibition": "30.7% (inactive)"},
      {"compound": "CCOP(=O)(OCC)C(NC(=O)c1ccccc1C)C(Cl)(Cl)Cl", "note": "(centres undefined)", "FP change, negative = inhibition": "-1.99% (inactive)"},
      {"compound": "CC[C@]12C=CCN3CC[C@@]4(c5ccc(OC)cc5N(C)[C@H]4[C@@](O)(C(=O)OC)[C@@H]1OC(C)=O)C32", "note": "(some centres undefined)", "FP change, negative = inhibition": "17.2% [at 94.6 µM] (inactive)"},
      {"compound": "c1cc2cc(c1)C[n+]1ccc(c3ccccc31)NCc1ccc(cc1)CNc1cc[n+](c3ccccc13)C2", "Potency": "100 µM (active)"},
      {"compound": "C[C@@H]1CC[C@@]2(NC1)O[C@H]1C[C@H]3[C@@H]4CC=C5C[C@@H](O)CC[C@]5(C)[C@H]4CC[C@]3(C)[C@H]1[C@@H]2C", "FP change, negative = inhibition": "28.8% [at 94.6 µM] (inactive)"},
      {"compound": "CCCCn1c(=O)c(C(=O)Nc2ccsc2C(=O)OC)c(O)c2ccccc21", "Potency": "14.2 µM (active)"},
      {"compound": "O=C(O)CN1C(=O)CN=C(c2ccccn2)c2cc(Cl)ccc21", "FP change, negative = inhibition": "-13.2% (inactive)"},
      {"compound": "Cc1cc(C(=O)NP(=O)(N2CCOCC2)N2CCOCC2)c(C)n1C1CC1", "FP change, negative = inhibition": "-16.8% [at 94.6 µM] (inactive)"},
      {"compound": "OC12C3C4CC5C6C4C1C6C(C53)N2CCc1cccc(F)c1", "note": "(centres undefined)", "FP change, negative = inhibition": "22.9% [at 94.6 µM] (inactive)"},
      {"compound": "O=C(Nc1ccc2ccccc2c1)c1nn(C23CC4CC(CC(C4)C2)C3)cc1Br", "FP change, negative = inhibition": "45.4% (inactive)"},
      {"compound": "O=C1NC(=O)C(=Cc2ccc3ccccc3c2)C(=O)N1", "FP change, negative = inhibition": "21.9% (inactive)"},
      {"compound": "COc1ccc(C(O)P(=O)(Oc2ccccc2)Oc2ccccc2)cc1", "note": "(centres undefined)", "FP change, negative = inhibition": "-9.59% (inactive)"}
    ]}
  ]
}
